Measurements: the supplement of paper PMC10849652
About 7,900 targets were measured; listed, in parts, are those with a hit and a random draw of the rest. About 0.6% of all pairs of compound and target were hits. A number with no mark means an inactive call.

How the values were obtained:
Assay in all cases: log2 fold change, soluble protein after heating vs DMSO (PISA); higher = thermal stabilisation; K562 cells, 10 uM, 30 min; active = over 0.2 and 3.5 SD of the protein, either way, in both replicates (recomputed)
erlotinib = compound: C#Cc1cccc(Nc2ncnc3cc(OCCOC)c(OCCOC)cc23)c1 [erlotinib]
Outline: (§1)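 Values are thermal stability changes relative to control samples and are taken from duplicates. They are stated as log2 fold changes. Before quantification by TMTpro 16plex LC-MS/MS with equalised channel sums, K562 cells at 2×10^6 cells/mL were treated with 10 μM compound for 30 min, heated in aliquots for 3 min across 48°C-58°C, pooled, extracted in PBS with 0.5% NP-40 at 4°C, and centrifuged at 21,000xg for 90 min to give the soluble supernatant.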

[1] = compound: C/C(=N\NC(=O)C1=CC(=CC=C1)S(=O)(=O)N2CCOCC2)/C3=C(C=CC(=C3)Cl)O
Outline: as §1

[2] = compound: C1=CC(=C(C=C1Cl)C2=NC3=NC=CN=C3C(=N2)NC4=CC=NC=C4)F
Outline: as §1

[3] = compound: C1=CC(=CC=C1C2=NC3=C(N2)C=C(C=C3)C(=O)N)OC4=CC=C(C=C4)Cl
Outline: as §1

[4] = compound: C1=CC2=C(C=CC(=C2)/C=C\3/C(=O)NC(=NCC4=CC=CS4)S3)N=C1
Outline: as §1

[5] = compound: C1=CC2=NC=CN=C2C=C1/C=C/3\C(=O)NC(=O)S3
Outline: as §1

[6] = compound: C1=CC=C(C=C1)C2=NC(=C(N2)C3=CC=NC=C3)C4=CC(=C(C=C4)Cl)O
Outline: as §1

[7] = compound: C1=CC=C2C(=C1)C3=NNC4=CC=CC(=C43)C2=O
Outline: as §1

[8] = compound: C1CCN(C1)C(=O)NC2=CC=CC(=C2)NC3=NC=C(C(=N3)NCCC4=CN=CN4)Br
Outline: as §1

[9] = compound: C1CN(CCC1(CC2=CC=C(C=C2)Cl)N)C3=NC=NC4=C3C=CN4
Outline: as §1

IRAK-1-4 Inhibitor I = compound: C1COCCN1CCN2C3=CC=CC=C3N=C2NC(=O)C4=CC(=CC=C4)[N+](=O)[O-] [IRAK-1-4 Inhibitor I]
Outline: as §1

ibrutinib = compound: C=CC(=O)N1CCC[C@@H](n2nc(-c3ccc(Oc4ccccc4)cc3)c3c(N)ncnc32)C1 [ibrutinib]
Outline: as §1

[10] = compound: CC(=O)c1cnc2ccc(-c3cc(Cl)c(O)c(Cl)c3)nc2c1N[C@H]1CC[C@H](CN(C)C)CC1
Outline: as §1

ralimetinib = compound: CC(C)(C)Cn1c(N)nc2ccc(-c3[nH]c(C(C)(C)C)nc3-c3ccc(F)cc3)nc21 [ralimetinib]
Outline: as §1

[11] = compound: CC(C)(O)CC(=O)NCCn1ccc2ncnc(Nc3ccc(Oc4cccc(C(F)(F)F)c4)c(Cl)c3)c21
Outline: as §1

[12] = compound: CC(C)C1=C2N=C(C=C(N2N=C1)NCC3=CC=CC=C3)NCCCCCCN
Outline: as §1

[13] = compound: CC(C)C[C@@H](C=O)NC(=O)[C@H](CC(C)C)NC(=O)[C@H](CC(C)C)NC(=O)OCc1ccccc1
Outline: as §1

pinometostat = compound: CC(C)N(C[C@H]1O[C@@H](n2cnc3c(N)ncnc32)[C@H](O)[C@@H]1O)[C@H]1C[C@@H](CCc2nc3cc(C(C)(C)C)ccc3[nH]2)C1 [pinometostat]
Outline: as §1

[14] = compound: CC1=C(C(CC(=O)N1)C2=CC=C(C=C2)C(F)(F)F)C(=O)NC3=C(C=C4C(=C3)C=NN4)F
Outline: as §1

[15] = compound: CC1=C(C2=C(C=C1)C(=O)C3=CC=CC=C3N2CCCN)C
Outline: as §1

Chain of UniProt O43615 (O43615 whole entry, looked up): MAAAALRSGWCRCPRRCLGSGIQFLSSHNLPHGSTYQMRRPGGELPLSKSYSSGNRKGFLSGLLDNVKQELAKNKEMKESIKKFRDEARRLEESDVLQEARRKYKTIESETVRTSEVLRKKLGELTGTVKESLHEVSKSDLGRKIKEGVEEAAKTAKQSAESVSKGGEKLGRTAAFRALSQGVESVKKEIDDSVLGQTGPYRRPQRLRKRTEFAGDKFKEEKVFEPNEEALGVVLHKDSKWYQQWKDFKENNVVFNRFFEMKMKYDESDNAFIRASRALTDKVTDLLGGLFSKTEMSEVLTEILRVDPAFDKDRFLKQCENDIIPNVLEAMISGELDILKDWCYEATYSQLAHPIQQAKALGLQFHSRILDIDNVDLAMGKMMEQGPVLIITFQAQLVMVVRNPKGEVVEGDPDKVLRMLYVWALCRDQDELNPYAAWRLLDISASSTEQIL
Chain of UniProt Q8IWZ8 (Q8IWZ8 whole entry, looked up): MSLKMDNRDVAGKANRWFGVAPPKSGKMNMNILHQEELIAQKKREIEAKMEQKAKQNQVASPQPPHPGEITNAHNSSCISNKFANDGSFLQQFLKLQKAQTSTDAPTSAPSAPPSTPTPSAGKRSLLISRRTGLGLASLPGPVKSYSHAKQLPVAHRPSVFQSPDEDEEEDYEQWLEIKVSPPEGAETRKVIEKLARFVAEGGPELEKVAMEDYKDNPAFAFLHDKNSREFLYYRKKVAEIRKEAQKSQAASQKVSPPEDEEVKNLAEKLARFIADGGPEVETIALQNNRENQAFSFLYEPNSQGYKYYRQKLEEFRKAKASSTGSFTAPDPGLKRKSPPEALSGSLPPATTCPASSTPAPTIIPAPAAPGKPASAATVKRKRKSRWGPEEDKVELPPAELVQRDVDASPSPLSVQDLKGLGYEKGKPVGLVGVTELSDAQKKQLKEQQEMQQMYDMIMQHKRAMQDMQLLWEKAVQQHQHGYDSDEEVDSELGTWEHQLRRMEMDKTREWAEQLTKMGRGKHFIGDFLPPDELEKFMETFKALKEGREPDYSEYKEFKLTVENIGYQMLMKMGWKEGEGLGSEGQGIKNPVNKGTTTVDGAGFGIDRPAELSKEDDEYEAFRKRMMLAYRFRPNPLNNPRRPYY
Chain of UniProt Q8TC07 (Q8TC07 whole entry, looked up): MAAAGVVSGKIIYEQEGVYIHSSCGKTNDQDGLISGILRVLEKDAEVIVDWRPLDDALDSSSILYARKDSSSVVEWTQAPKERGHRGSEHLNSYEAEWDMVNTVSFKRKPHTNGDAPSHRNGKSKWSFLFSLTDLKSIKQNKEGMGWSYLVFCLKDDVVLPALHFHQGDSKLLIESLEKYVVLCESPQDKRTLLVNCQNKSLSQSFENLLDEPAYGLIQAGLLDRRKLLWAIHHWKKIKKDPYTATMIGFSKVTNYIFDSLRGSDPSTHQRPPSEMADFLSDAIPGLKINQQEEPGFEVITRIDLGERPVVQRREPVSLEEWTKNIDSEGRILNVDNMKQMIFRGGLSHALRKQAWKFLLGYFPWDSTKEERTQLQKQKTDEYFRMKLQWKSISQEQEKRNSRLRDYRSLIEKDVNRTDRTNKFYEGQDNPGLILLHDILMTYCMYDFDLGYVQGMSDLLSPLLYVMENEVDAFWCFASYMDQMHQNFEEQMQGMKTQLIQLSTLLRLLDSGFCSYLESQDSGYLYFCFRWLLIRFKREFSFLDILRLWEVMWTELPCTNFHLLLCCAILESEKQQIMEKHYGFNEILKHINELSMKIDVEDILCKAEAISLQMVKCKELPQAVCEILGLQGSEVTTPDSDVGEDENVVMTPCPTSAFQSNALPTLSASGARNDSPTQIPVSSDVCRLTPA
Chain of UniProt Q8WVK2 (Q8WVK2 whole entry, looked up): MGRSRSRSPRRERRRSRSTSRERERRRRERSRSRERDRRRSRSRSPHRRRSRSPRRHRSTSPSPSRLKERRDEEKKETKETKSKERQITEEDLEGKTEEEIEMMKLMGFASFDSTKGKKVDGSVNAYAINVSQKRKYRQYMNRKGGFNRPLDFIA
Chain of UniProt P56962 (P56962 whole entry, looked up): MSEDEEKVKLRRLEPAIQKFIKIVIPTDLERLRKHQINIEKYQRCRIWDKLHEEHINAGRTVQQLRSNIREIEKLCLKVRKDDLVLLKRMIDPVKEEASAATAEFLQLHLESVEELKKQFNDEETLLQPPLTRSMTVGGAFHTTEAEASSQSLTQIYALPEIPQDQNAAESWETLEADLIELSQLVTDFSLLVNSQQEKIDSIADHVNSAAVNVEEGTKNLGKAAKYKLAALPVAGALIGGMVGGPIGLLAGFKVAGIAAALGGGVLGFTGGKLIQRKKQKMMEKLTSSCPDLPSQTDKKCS
Chain of UniProt Q9NZD8 (Q9NZD8 whole entry, looked up): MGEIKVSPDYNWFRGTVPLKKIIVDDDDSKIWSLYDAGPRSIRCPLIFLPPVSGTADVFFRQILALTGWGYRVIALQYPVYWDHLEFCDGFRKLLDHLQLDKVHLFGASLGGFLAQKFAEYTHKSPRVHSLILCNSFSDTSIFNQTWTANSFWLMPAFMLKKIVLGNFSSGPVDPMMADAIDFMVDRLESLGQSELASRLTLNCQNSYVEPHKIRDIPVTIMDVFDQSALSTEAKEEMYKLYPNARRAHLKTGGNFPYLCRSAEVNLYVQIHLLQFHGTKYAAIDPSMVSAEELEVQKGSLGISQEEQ
Chain of UniProt Q9Y5X3 (Q9Y5X3 whole entry, looked up): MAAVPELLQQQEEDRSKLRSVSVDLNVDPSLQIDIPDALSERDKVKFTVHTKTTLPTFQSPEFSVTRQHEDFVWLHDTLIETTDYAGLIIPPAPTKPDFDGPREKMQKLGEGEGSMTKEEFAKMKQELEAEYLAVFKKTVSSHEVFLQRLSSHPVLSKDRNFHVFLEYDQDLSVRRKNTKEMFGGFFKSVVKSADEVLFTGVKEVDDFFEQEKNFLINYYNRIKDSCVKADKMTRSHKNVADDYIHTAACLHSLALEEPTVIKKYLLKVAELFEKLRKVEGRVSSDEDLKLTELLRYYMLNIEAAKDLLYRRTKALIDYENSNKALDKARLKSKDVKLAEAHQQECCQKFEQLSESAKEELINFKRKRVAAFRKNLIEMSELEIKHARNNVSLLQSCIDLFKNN
Chain of UniProt O15400 (O15400 whole entry, looked up): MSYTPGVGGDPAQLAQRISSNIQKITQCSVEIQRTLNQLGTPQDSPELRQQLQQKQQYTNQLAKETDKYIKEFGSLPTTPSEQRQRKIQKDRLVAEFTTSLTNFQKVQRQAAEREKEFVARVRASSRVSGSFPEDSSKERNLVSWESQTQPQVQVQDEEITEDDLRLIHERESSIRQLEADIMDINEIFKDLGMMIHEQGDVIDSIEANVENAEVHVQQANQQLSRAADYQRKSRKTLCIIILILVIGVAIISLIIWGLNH
Chain of UniProt Q8WXA9 (Q8WXA9 whole entry, looked up): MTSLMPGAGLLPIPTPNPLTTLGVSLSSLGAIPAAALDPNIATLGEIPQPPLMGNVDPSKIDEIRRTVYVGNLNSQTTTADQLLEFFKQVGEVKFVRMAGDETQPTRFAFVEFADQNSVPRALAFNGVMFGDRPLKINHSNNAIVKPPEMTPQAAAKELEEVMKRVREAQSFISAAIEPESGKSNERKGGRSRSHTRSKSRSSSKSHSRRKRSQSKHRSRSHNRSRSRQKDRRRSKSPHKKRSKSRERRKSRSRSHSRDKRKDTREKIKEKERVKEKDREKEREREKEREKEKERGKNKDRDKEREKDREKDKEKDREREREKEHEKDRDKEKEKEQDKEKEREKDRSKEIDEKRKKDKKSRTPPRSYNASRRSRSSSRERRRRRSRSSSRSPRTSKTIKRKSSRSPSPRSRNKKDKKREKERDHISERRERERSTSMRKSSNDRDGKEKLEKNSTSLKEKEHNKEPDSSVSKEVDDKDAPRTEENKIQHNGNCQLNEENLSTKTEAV
Chain of UniProt P42226 (P42226 whole entry, looked up): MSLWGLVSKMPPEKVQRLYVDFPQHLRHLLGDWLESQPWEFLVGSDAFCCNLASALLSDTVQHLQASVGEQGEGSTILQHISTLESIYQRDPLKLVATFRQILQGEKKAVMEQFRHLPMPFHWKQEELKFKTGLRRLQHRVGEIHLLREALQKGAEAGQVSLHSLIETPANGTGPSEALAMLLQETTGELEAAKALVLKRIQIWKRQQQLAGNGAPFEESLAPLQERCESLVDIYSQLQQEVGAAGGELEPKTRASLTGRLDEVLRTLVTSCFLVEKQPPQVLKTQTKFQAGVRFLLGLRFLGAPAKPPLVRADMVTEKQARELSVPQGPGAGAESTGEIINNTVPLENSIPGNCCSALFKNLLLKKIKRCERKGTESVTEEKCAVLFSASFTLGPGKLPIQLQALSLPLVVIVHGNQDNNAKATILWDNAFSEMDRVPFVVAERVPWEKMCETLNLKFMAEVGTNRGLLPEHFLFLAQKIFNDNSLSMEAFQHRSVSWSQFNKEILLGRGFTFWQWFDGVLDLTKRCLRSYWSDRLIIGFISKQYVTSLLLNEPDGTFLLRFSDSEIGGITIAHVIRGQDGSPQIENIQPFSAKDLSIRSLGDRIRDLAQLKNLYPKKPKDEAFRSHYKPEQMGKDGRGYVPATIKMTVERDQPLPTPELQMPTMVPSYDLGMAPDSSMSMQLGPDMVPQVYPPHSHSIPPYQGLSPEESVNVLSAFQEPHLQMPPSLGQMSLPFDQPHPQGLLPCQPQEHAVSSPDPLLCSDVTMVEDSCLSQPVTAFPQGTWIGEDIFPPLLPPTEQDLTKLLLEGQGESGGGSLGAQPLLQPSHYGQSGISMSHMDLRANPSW
Chain of UniProt Q16594 (Q16594 whole entry, looked up): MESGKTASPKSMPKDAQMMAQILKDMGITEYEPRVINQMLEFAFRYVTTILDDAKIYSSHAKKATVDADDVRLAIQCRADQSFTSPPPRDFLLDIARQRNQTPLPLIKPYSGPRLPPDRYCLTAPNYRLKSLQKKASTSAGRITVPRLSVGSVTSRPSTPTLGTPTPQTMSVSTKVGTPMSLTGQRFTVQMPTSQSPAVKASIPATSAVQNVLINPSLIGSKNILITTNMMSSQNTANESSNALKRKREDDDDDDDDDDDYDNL

| Target | log2 fold change (erlotinib) | log2 fold change [1] | log2 fold change [2] | log2 fold change [3] | log2 fold change [4] | log2 fold change [5] | log2 fold change [6] | log2 fold change [7] | log2 fold change [8] | log2 fold change [9] | log2 fold change (IRAK-1-4 Inhibitor I) | log2 fold change (ibrutinib) | log2 fold change [10] | log2 fold change (ralimetinib) | log2 fold change [11] | log2 fold change [12] | log2 fold change [13] | log2 fold change (pinometostat) | log2 fold change [14] | log2 fold change [15] |
| --- | --- | --- | --- | --- | --- | --- | --- | --- | --- | --- | --- | --- | --- | --- | --- | --- | --- | --- | --- | --- |
| TAF9 (UniProt Q16594) | -0.007 | -0.003 | -0.036 | 0.014 | -0.027 | 0.019 | -0.04 | -0.032 | -0.024 | 0.02 | -0.029 | 0.027 | 0.049 | 0.025 | 0.069 | 0.024 | 0.112 | -0.072 | 0 | -0.005 |
| SUPT5H (UniProt O00267) | 0.05 | 0.084 | 0.065 | 0.011 | 0.017 | 0.021 | 0.02 | 0.006 | -0.017 | 0.011 | -0.009 | -0.068 | 0.066 | -0.009 | -0.065 | -0.046 | 0.013 | -0.017 | -0.035 | -0.08 |
| SREK1 isoform 2 (UniProt Q8WXA9) | -0.036 | 0.1 | -0.019 | 0.12 | -0.149 | -0.084 | 0.233 | -0.096 | -0.126 | -0.24 | -0.245 | -0.006 | -0.497 (active) | 0.036 | 0.026 | -0.36 | 0.005 | 0.11 | 0.022 | 0.08 |
| SUGP1 (UniProt Q8IWZ8) | 0.039 | 0.093 | -0.027 | -0.029 | -0.01 | 0.005 | 0 | -0.012 | -0.03 | -0.001 | 0.008 | -0.024 | -0.08 | -0.023 | -0.003 | -0.127 | 0.061 | -0.017 | 0.011 | -0.003 |
| TBC1D15 isoform 3 (UniProt Q8TC07) | -0.007 | 0.075 | 0.024 | -0.029 | 0.059 | 0.067 | 0.029 | -0.035 | 0.016 | -0.048 | 0.235 | -0.021 | 0.009 | 0.041 | -0.082 | -0.326 (active) | 0.012 | 0.056 | 0 | -0.01 |
| STK38 (UniProt Q15208) | 0.039 | 0.138 | 0.029 | -0.021 | 0.014 | 0.079 | 0.057 | 0.049 | -0.025 | -0.05 | 0.004 | -0.073 | -0.308 (active) | 0.101 | -0.085 | -0.089 | 0.016 | 0.058 | 0.038 | -0.026 |
| STX7 (UniProt O15400) | 0.02 | -0.029 | 0.02 | 0.021 | -0.02 | 0.02 | -0.009 | -0.007 | 0 | 0.056 | -0.01 | 0.024 | 0.011 | -0.039 | 0.012 | -0.087 | -0.009 | -0.109 | 0 | 0.017 |
| TIMM44 (UniProt O43615) | -0.012 | 0.026 | 0.054 | -0.007 | 0.024 | 0.041 | 0.042 | 0.012 | 0.028 | -0.029 | 0.066 | -0.061 | -0.065 | -0.039 | -0.171 | -0.399 (active) | 0.006 | -0.004 | 0.028 | 0.022 |
| STX17 (UniProt P56962) | 0.206 | 0.003 | 0.124 | 0.015 | 0.041 | 0.016 | -0.01 | 0.059 | -0.004 | 0.027 | -0.062 | 0.002 | 0.031 | 0.037 | -0.063 | -0.235 | 0.028 | 0.006 | 0.062 | 0.138 |
| SPG21 (UniProt Q9NZD8) | 0.014 | 0.075 | -0.08 | 0.021 | -0.045 | 0.054 | 0.103 | 0.083 | -0.032 | 0.012 | -0.042 | -0.167 | -0.046 | 0.014 | 0.043 | -0.007 | 0.021 | 0.019 | -0.062 | 0.072 |
| SNRNP27 (UniProt Q8WVK2) | 0.026 | -0.021 | 0.052 | 0.015 | 0.015 | 0.045 | -0.165 | -0.027 | 0.061 | 0.035 | 0.033 | 0.002 | -0.03 | -0.118 | 0.018 | 0.035 | 0.054 | -0.04 | 0.082 | -0.043 |
| SPTBN1 (UniProt Q01082) | 0.003 | 0.067 | -0.065 | 0.011 | 0.03 | 0.046 | 0.021 | -0.055 | -0.067 | -0.071 | -0.079 | -0.013 | -0.033 | 0.08 | 0.043 | -0.094 | 0.024 | 0.044 | -0.012 | -0.001 |
| SNX2 (UniProt O60749) | 0.043 | 0.075 | 0.002 | 0.041 | 0.067 | -0.059 | -0.057 | -0.049 | 0.006 | -0.013 | 0.058 | 0.043 | -0.135 | -0.014 | -0.154 | -0.189 | 0.079 | 0.016 | 0.019 | 0.03 |
| STAT6 (UniProt P42226) | 0.082 | 0.061 | 0.12 | 0.018 | 0.022 | -0.032 | 0.025 | -0.026 | -0.063 | 0.04 | -0.145 | 0.031 | -0.222 | 0.054 | -0.128 | -0.058 | 0.007 | 0.11 | 0.125 | -0.048 |
| SLC4A2 (UniProt P04920) | 0.015 | 0.073 | -0.062 | 0.047 | 0.076 | 0.047 | 0.043 | -0.026 | -0.023 | 0.002 | 0.022 | -0.024 | -0.015 | 0.003 | -0.07 | -0.165 | 0.143 | 0.054 | 0.042 | 0.01 |
| SNX5 (UniProt Q9Y5X3) | 0.033 | 0.09 | 0.042 | 0.022 | 0.057 | -0.024 | -0.05 | -0.038 | 0.077 | -0.009 | 0.042 | 0.019 | -0.167 | -0.038 | -0.304 (active) | -0.224 | 0.005 | 0.027 | 0.018 | -0.026 |
